An excerpt weighted towards active compounds, which were near 2.9% of everything screened.
NadD inh = blocks S. aureus nicotinate mononucleotide adenylyltransferase; inhibition, % at 20 µM; AID 602399; purified NadD enzyme, colorimetric absorbance read-out; 0.78% of 360,000 active; in the data active = inhibition above about 26%
H9c2 protect = modulators protecting cardiomyocytes from myocardial damage; protection from H2O2 cell death, % at 20 µM; 0.63% of 360,000 active; H9c2 cardiomyocytes, H2O2 injury protection, ATPLite, 2 h;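 active = compounds giving at least 50% protection of heart cells from peroxide-induced death in the single-dose screen, raw or plate-pattern-corrected value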;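 note: 0% = DMSO wells with peroxide and 100% = DMSO wells without peroxide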
A3A deaminase = inhibitors of human APOBEC3A DNA deaminase | P31941 | recombinant A3A, FAM/TAMRA ssDNA deamination fluorescence | inhibition, % at 20 µM | 0.41% of 330,000 active;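 active = at least 40% inhibition at 20 µM here, with at most 30% in a related deaminase screen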;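 note: plate controls were A3A with DMSO for no effect and wells lacking A3A enzyme for full effect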
Target sequence (P31941 whole entry, looked up): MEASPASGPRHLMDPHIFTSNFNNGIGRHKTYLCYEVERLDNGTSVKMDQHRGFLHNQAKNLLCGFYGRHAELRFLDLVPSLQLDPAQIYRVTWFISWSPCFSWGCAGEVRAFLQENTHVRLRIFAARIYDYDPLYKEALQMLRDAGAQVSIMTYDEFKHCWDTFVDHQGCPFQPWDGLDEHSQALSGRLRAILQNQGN
H9c2 TAG inh = triacylglycerol accumulation inhibition; H9c2 cells, Nile Red lipid (TAG) fluorescence; cells loaded with 200 µM oleic acid; inhibition, % at 12.5 µM; 0.66% of 230,000 active;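 active = pattern-corrected inhibition of lipid staining of at least 50% with the nuclear-stain viability signal not falling by more than 50%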;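 note: 0% = DMSO wells and 100% = triacsin C control wells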
PfGluPho inh = PfG6PD (Plasmodium falciparum) enzyme inhibition; PfGluPho enzyme, NADPH resazurin-diaphorase fluorescence; inhibition, % at 20 µM; 0.78% of 350,000 active; AID 504690;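 active = inhibition reaching at least a set limit at 20 µM in the primary screen, cut at about 59% in these data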;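 note: 0% = DMSO wells with substrate and 100% = DMSO wells lacking glucose-6-phosphate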
A3G deaminase = APOBEC3G (human) deaminase inhibition; Q9HC16; inhibition, % at 20 µM; recombinant A3G, ssDNA deamination FAM/TAMRA fluorescence; 0.28% of 330,000 active;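 active = inhibition of at least 40% at 20 µM, with no more than 30% in the related APOBEC3A deaminase screen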;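 note: plate controls were DMSO wells with A3G for no effect and wells lacking A3G enzyme for full effect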
Target sequence (Q9HC16 whole entry, looked up): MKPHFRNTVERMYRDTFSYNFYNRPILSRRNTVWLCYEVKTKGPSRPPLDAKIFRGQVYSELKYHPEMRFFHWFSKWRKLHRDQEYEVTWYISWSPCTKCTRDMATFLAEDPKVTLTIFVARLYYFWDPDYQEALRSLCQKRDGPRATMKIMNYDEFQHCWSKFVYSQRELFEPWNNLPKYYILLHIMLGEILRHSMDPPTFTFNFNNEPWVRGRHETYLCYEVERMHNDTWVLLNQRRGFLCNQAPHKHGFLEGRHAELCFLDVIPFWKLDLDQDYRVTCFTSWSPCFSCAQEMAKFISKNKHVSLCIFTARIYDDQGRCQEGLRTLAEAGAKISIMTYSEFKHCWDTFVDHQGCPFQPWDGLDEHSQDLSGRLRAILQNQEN
H9c2 TAG conf = triacylglycerol accumulation inhibition, confirmation; shares compounds with H9c2 TAG inh; H9c2 lipid accumulation, Nile Red fluorescence; cells loaded with 200 µM oleic acid; inhibition, % at 12.5 µM; 71% of 990 active; AID 651629;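 active = mean inhibition across replicates of 40% or more; inactive = mean inhibition below 40%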;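 note: plate controls were DMSO only wells for no effect and Triacsin C treated wells for full effect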
The depositor's hits bear a star; · = no result given.

SMILES	NadD inh	H9c2 protect	A3A deaminase	H9c2 TAG inh	PfGluPho inh	A3G deaminase	H9c2 TAG conf
COc1cccc(CN(C)C(=O)CCN=C2NS(=O)(=O)c3ccccc32)c1	1.5	7.1	22.8	12.9	-3.3	3.1	·
COc1ccc(-c2sc3ccc(N4CCOCC4)cc3c2C#CCCO)cc1	-8.6	-0.8	-2.1	51.4*	28.9	-5.9	55.0*
O=C(CC1C[C@H](C(=O)N2CCOCC2)[C@@]2(CCC3CCCC3)c3[nH]c4ccccc4c3CCN2C1=O)NCC12CC3CC(CC(C3)C1)C2 (stereo partly specified)	21.8	-4.1	-3.8	60.6*	20.8	-5.3	55.8*
COc1cccc(C(=O)N/N=C(/c2ccccc2)c2ccccn2)c1	2.2	16.6	-3.7	-44.9	-9.8	-5.3	·
O=C(CCC1CCCC1)Nc1ccc(OCC(=O)N2CCOCC2)cc1	4.3	-18.6	6.0	50.8*	7.7	2.2	35.9
Cc1cc(=O)oc2c3c(cc(OCC(=O)N4CCC[C@H]4C(=O)O)c12)OC(C)(C)CC3	4.1	1.2	-3.2	·	-10.7	-8.3	·
COCCn1c(=N)c(C(=O)NCc2ccco2)cc2c(=O)n3ccccc3nc21	0.3	-7.4	6.5	7.1	17.1	4.6	·
COc1ccc(-c2cc(NC=O)c3ncc(-c4ccc(OC)c(OC)c4)n3c2)cc1	2.4	35.9	·	55.6*	·	·	65.5*
Cc1c(Br)c([N+](=O)[O-])nn1CC(=O)N(C)Cc1ccccc1	1.6	-0.1	2.0	5.4	-0.6	-7.3	·
COc1ccc(-c2cnnc(N/N=C/c3ccc(-c4ccc([N+](=O)[O-])cc4)o3)n2)cc1	4.5	19.0	·	63.2*	9.4	·	61.0*
Cc1ccc([N+](=O)[O-])c(NC2OC(CO)C(O)C2O)c1 (stereo unspecified)	-2.6	-3.2	1.9	-6.3	-2.6	-0.6	·
CC(/C=N/NC(=O)c1ccc(CN2c3cccc4cccc(c34)S2(=O)=O)cc1)c1ccccc1 (stereo unspecified)	27.2	2.4	1.0	·	10.4	-1.3	·
Clc1ccccc1-c1nnc2sc(-c3ccco3)nn12	3.9	2.9	0.0	·	3.5	-2.2	·
O=S(=O)(c1ccc(NC(=S)NCc2ccc(F)cc2)cc1)N1CCOCC1	-4.1	-10.3	-2.4	·	5.2	-4.4	·
COc1ccc(OC(=O)c2cccc(S(=O)(=O)N3CCCC3)c2)cc1	-11.8	-5.0	1.7	·	-2.4	-2.2	·
O=C(Nc1cccc(-c2csc(Nc3ccc(Cl)cc3)n2)c1)c1cc([N+](=O)[O-])cc(C(F)(F)F)c1	41.9*	-13.5	-0.1	55.9*	4.7	-4.3	50.4*
O=C(Nc1ccc(F)c(Cl)c1)c1ccc2c(=O)n3c(nc2c1)CCCCC3	8.7	-0.2	-1.2	32.4	-5.6	-2.5	·
Cc1ccc([C@H]2C[C@@H](O)[C@H](n3cc(COC(=O)c4ccccc4)nn3)CN2C(=O)c2cccs2)cc1	2.6	9.1	·	3.3	9.4	·	·
Cc1ccc(C(=O)Nc2nnc(-c3ccco3)o2)cc1	9.7	15.9	-0.8	·	-5.6	-0.5	·
Cc1ccc(S(=O)(=O)N2CCCCC2)cc1NC(=O)CCCOc1ccccc1	-6.4	-6.3	14.4	3.1	3.8	-1.2	·
CC1CC(C)CN(CC(=O)c2cccs2)C1 (stereo unspecified)	-1.2	1.4	1.3	58.6*	-13.4	-8.4	6.0
CC(C)c1ccc(NC(=O)CCc2ccccc2)cc1	-5.8	-0.1	-4.2	·	9.3	2.3	·
Cc1ccc2c(c1)N(C(=O)CCC(=O)Nc1ccccc1Cl)CC(C)O2 (stereo unspecified)	-6.1	3.8	0.9	1.9	-11.4	-6.8	·
C=CC[C@@H](CC(=O)N[C@H](CO)Cc1ccccc1)C(=O)N[C@H](COC(=O)[C@@H](CC=C)Cc1ccc(F)cc1)C(C)(C)C	-4.3	-3.4	-1.6	94.9*	14.4	-9.0	38.0
O=C(N/N=C/c1ccncc1)c1cc2ccccc2o1	-2.5	11.7	-3.6	-1.4	7.6	-1.8	·
SMILES	NadD inh	H9c2 protect	A3A deaminase	H9c2 TAG inh	PfGluPho inh	A3G deaminase	H9c2 TAG conf
COc1ccc(NC(=O)C2(C)Cc3c(-c4cccc(NC(C)=O)c4)ccnc3O2)cn1 (stereo unspecified)	0.7	28.8	·	58.0*	·	·	52.5*
CCN(CC)CCNc1nc(-n2nc(C)cc2C)nc2sc3c(c12)CC(C)(C)OC3	-6.4	17.6	-4.9	55.3*	-2.1	-10.9	56.2*
CCCCCCCCn1c(N2CCN(c3cccc(Cl)c3)CC2)nc2c1c(=O)[nH]c(=O)n2C	24.1	-7.3	-5.0	65.3*	6.0	-4.6	65.6*
C[C@H](NC(=O)c1nc[nH]c1C(=O)N[C@@H](CCCCN)C(=O)OC(C)(C)C)C(=O)OCc1ccccc1	-1.3	3.0	-3.7	8.9	8.7	-7.5	·
CCOC(=O)c1cc(-c2ccccc2)sc1NC(=S)Nc1cccc(C)n1	7.1	0.8	-3.9	69.0*	-15.4	-4.4	56.3*
COc1cccc(-c2nnc3sc(-c4cccs4)nn23)c1	0.6	8.2	-5.5	1.7	5.3	-8.4	·
Nc1c(C(=O)NCc2ccccc2)sc2nc(N3CCOCC3)c3c(c12)CCCC3	10.3	-3.5	6.0	54.5*	37.9	15.1	41.6*
O=C(O)c1ccccc1C(=O)c1cccc2c(Br)cccc12	-4.7	7.2	·	3.1	-25.4	·	·
COc1ccc(CCn2c(-n3nc(C)cc3C)nc3c2c(=O)[nH]c(=O)n3C)cc1	3.2	0.1	-0.5	54.1*	-12.4	-3.0	62.2*
CCOC(=O)c1ccc2c(c1)[nH]c(=S)n2CC	-0.5	2.8	-2.9	·	33.3	-6.3	·
Cc1ccc(NC(=O)C(C)OC(=O)Cn2cnc3ccccc3c2=O)cc1 (stereo unspecified)	-3.3	-0.7	4.5	20.1	4.2	-6.5	·
Cn1nnc2c[n+](CC(=O)c3ccc(Cl)cc3)cc(Br)c21	2.1	3.7	-1.2	58.9*	11.8	-3.9	68.7*
CN(C)c1ccc(NC(=O)CSc2nc3ccccc3c(=O)n2C2CCCCC2)cc1	16.2	-0.1	-1.8	55.2*	-9.3	-2.2	49.4*
Cn1c2ccccc2c2c(C(=O)N3CCN(C(=O)c4ccco4)CC3)cn(C3CCCCC3)c(=O)c21	7.4	43.5	-3.8	50.0*	-5.0	-5.1	34.9
CC(=O)Nc1ccc(Oc2nc(-c3ccccn3)nc3ccccc23)cc1	-4.9	-2.9	-2.0	63.6*	-7.0	-3.7	3.1
Nc1ccn(C2OC(CO)C(O)C2F)c(=O)n1 (stereo unspecified)	-2.7	-4.5	·	·	·	·	·

Screens (PubChem BioAssay)
